SMILES strings stand for the structures. Among all 220,000 compounds or so, about 2,000 (0.91%) were called active. Not shown: some 2% with an inconclusive outcome. Not all results are given here. Results with a measured potency or affinity are listed apart. Values without a mark were called inactive. Rule as the data show it: inconclusive = inhibition above about 80% without an active follow-up result; inactive = below that; test concentration not stated here.

A short description of this test: M. tuberculosis H37Rv growth inhibitors, H37Rv strain (AID 1626).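 Also: bacteria incubated seven days before Alamar blue readout; 0% = bacteria only wells and 100% = bacteria with antibiotic wells.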 Conditions: active compounds read high, concentration not given here.
Regarding `O=C(COC(=O)c1cc(S(=O)(=O)N2CCOCC2)ccc1O)Nc1cc(S(=O)(=O)N2CCCC2)ccc1Cl`, the inhibition – broadly, the drop in the measured response relative to a control, in per cent – was -7.64%. `Cc1cccnc1NC(=O)Nc1ccccc1`: the inhibition was -2.38%.

`Cc1ccc(C(=O)Nc2ccc3c(c2)CCC3)cc1`: the inhibition was 27.7%. For `Cc1nc(NC(=O)c2ccc(F)cc2)sc1C(=O)Nc1ccc2c(c1)CCC2`, the inhibition was 10.8%. On to `O=C1CC2(CCCCCC2)Oc2ccc(Cl)cc21`, for which the inhibition is -6.31%. `COc1cccc(-c2cc(C(=O)NCCN3CCOCC3)no2)c1`: the inhibition was 0.49%. For the compound `COc1ccc(NC(=S)NCCCN2CCOCC2)cc1`, the inhibition is -0.5%. On to `Cc1ccccc1OCc1nc(-c2ccc(NC(=O)c3ccco3)cc2)no1`, for which the inhibition was 19.3%. As for `CCCc1ccc(OCc2nc(-c3ccc(NC(=O)c4cccs4)cc3)no2)cc1`, the inhibition was 15.6%. For `Cc1ccc(-n2c(-c3ccncc3)n[nH]c2=S)cc1`, the inhibition is -9.92%. The figure for `Cc1cc2oc(C(=O)N(Cc3cccs3)C3CCS(=O)(=O)C3)cc(=O)c2cc1Cl` (stereo unspecified) is 0.6%.

With `O=C(NCCc1ccccc1)C1CCN(Cc2ccccc2F)CC1`, the inhibition was 0.69%. On to `CCCSc1nnc(Cn2c(=O)sc3ccccc32)n1C`, for which the inhibition was 3.51%. The figure for `CC1(C)Cc2c(sc(NC(=O)COc3ccccc3)c2C#N)C(C)(C)N1` is -3.34%; for `CCOC(=O)c1c(NC(=O)C2COc3ccccc3O2)sc(C)c1C` (stereo unspecified) it is -3.73%. As for `CCOC(=O)c1c(NC(=O)C2COc3ccccc3O2)sc(C(C)=O)c1C` (stereo unspecified), the figure is -3.37%; as for `Cc1ccc(OCC(=O)Nc2sc3c(c2C#N)CC(C)(C)NC3(C)C)cc1`, 10.1%. As for `CCOC(=O)c1cc2occc2n1CCCN1C(=O)c2ccccc2C1=O`, the figure is -1.25%. Turning to `CCc1cc2ccc(OC)cc2nc1SCC(=O)NNC(C)=O`, the inhibition is 2.9%. On to `CC(=O)N(NC(N)=O)C(C)CC(=O)C1C(C)C=CCC1(C)C` (stereo unspecified), for which the inhibition is -4.41%. For `CC(c1nnnn1C(C)(C)C)N(Cc1cccnc1)Cc1ccccc1Cl` (stereo unspecified), the inhibition was 11.3%. Turning to `O=C(Cc1cc(=O)[nH][nH]1)N/N=C/c1ccccc1Cl`, the inhibition is 0.78%. Take `O=[N+]([O-])c1ccc(/C=N/N/C(=N/c2ccccn2)c2ccccn2)cc1`: the inhibition is 6.35%. As to `O=C(COc1ccccc1[N+](=O)[O-])N/N=C/c1ccc(O)c([N+](=O)[O-])c1`, the inhibition was -1.06%. With `C=CCNC(=S)NNC(=O)c1ccc(=O)n(Cc2ccc(Cl)cc2Cl)c1`, the inhibition is 2.51%. As for `COC(=O)/C(=C1/Oc2ccc(C(C)(C)C)cc2S1)C(F)(F)F`, the figure is -3.79%; as for `COC(=O)/C(=C1/Oc2ccc(C)cc2S1)C(F)(F)F`, 1.01%. The figure for `CCCCCn1c(=O)[nH]c2cc(C(=O)NCCN(CC)CC)ccc2c1=O` is 2.41%; for `Cc1cc2cc(C)c(SCC(=O)NCc3ccco3)nc2cc1C` it is 2.4%. Consider `COC(=O)CCCC[C@H]1SC[C@H]2NC(=O)N[C@]21O`, for which the inhibition is -9.41%. For `COc1ccc(Cl)cc1C(=O)Nc1ccc(NC(=O)C(C)C)cc1`, the inhibition was 6.21%. For the compound `Cc1ccc(S(=O)(=O)n2c([N+](=O)[O-])cnc2C)c(C)c1C`, the inhibition is 2.51%. As for `Cc1nn(-c2ccccc2)c2sc(C(=O)O)cc12`, the figure is -2.71%; as for `CC(=O)c1sc(NC(=O)c2cc3c(C)nn(-c4ccccc4)c3s2)nc1C`, -3.28%. Take `C/C=C/c1ccc(OCC(=O)OCC)c(OC)c1`: the inhibition is 78.2%. Regarding `Cc1ccc(Nc2nc(COC(=O)COc3ccc(C=O)cc3)cs2)cc1`, the inhibition is -1.49%. `Cc1occc1-c1n[nH]c(=S)n1C`: the inhibition is -11.2%. Regarding `NC(=O)C1CCN(C(=O)C2c3ccccc3C(=O)N3CCc4ccccc4C23)CC1` (stereo unspecified), the inhibition is 1.51%. As for `O=C(c1cnc(N2CCN(c3ncccn3)CC2)c2ccccc12)N1CCN(c2ccccn2)CC1`, the inhibition is 1.07%. With `COc1ccccc1N1CCN(c2ncc(C(=O)N3CCN(c4cccc(Cl)c4)CC3)c3ccccc23)CC1`, the inhibition was 95%. As for `CC(C)NC(=O)c1cnc(N2CCN(c3ccccn3)CC2)c2ccccc12`, the figure is 6.14%; as for `Cn1nc(-c2ccc(Cl)cc2)c2cc(C(=O)N3CCN(c4ccccc4)CC3)sc21`, 7.8%; as for `COc1cccc(-c2nn(C)c3sc(C(=O)N4CCN(c5ccccn5)CC4)cc23)c1`, 60%.

As for `O=C(Nc1ccc(C(F)(F)F)cc1)c1cnc(N2CCN(c3ccccn3)CC2)c2ccccc12`, the inhibition is 65.3%. As to `O=C(NN1C(=O)C2C3C=CC(O3)C2C1=O)c1cccc(Br)c1` (stereo unspecified), the inhibition was 5.77%. Turning to `Cc1c(C(=O)NCC2CCCO2)cccc1[N+](=O)[O-]` (stereo unspecified), the inhibition is 2.82%. For `O=C(NCc1cccc(C(F)(F)F)c1)C1CCN(c2ncccn2)CC1`, the inhibition is -1.47%.

For `O=C(O)CCc1nc2ccccc2n(CCc2ccccc2)c1=O`, the inhibition was -8.81%.

In the case of `O=C(C1CC(c2ccc(F)cc2)=NO1)N1CCc2ccccc2C1` (stereo unspecified), the inhibition was -0.85%. As to `O=C(c1cccc(F)c1)N1CCN(C(=O)c2nn3cccnc3c2Cl)CC1`, the inhibition was 0.18%.

As to `O=C(c1ccc(F)cc1)C1CCN(C(=O)c2ccncc2)CC1`, the inhibition is -7.5%.

In the case of `O=C(/C=N/O)Nc1ccc2sc3ccccc3c2c1`, the inhibition is 50.4%.

For the compound `N#Cc1c2n(c3c(=O)n(CC(=O)c4ccc(Br)cc4)cnc13)CCCC2`, the inhibition is 1.64%. With `CC(C)CCN1CCN(Cc2nc(-c3ccccc3)cs2)CC1CCO` (stereo unspecified), the inhibition was 4.13%.

As for `O=C(CSc1ncnc2nc[nH]c12)c1ccc([N+](=O)[O-])cc1`, the inhibition was -0.96%.

With `Cn1cnc([N+](=O)[O-])c1Sc1ncnc2nc[nH]c12`, the inhibition was 7.31%.

As to `COc1cc(/C=N/NC(=O)c2cncc(Br)c2)ccc1OC(=O)c1ccc2c(c1)OCO2`, the inhibition was -4.21%.

As to `COc1cccc(CC2(CO)CCCN(Cc3cc4ccccc4[nH]3)C2)c1` (stereo unspecified), the inhibition was 9.65%. Turning to `OCC1(CCOc2ccccc2)CCN(CC2=Cc3cc(Cl)ccc3OC2)CC1`, the inhibition was 6.89%. Regarding `COc1ccc2[nH]c(CN3CCC(CO)(CCOc4ccccc4)CC3)c(C)c2c1`, the inhibition was -2.25%. Consider `COc1cccc(CC2(CO)CCCN(Cc3ccc(C)s3)C2)c1` (stereo unspecified), for which the inhibition was 4%. For the compound `COc1cc(OC)cc(C(=O)NCC(=O)OCC(=O)N2c3ccccc3NC(=O)C2(C)C)c1`, the inhibition is -1.81%. As for `COc1ccc(CN2CCN(CCCc3ccccc3)CC2)c(OC)c1`, the figure is 1.06%; as for `COc1cccc(C2C(C(=O)c3cc4cccc(OC)c4o3)=C(O)C(=O)N2c2cc(C)on2)c1OC` (stereo unspecified), -9.58%. For the compound `COc1cc2c(cc1OC)C(C)N(C(=O)c1cc3ccccc3o1)CC2` (stereo unspecified), the inhibition was 3.79%. As to `Cc1cc(=O)oc2cc(OCC(=O)Nc3ccc(S(=O)(=O)N(C)C)cc3)ccc12`, the inhibition was -9.04%.

For the compound `O=C(Nc1ccc(F)cc1)N1CCN(c2nc3ccccc3s2)CC1`, the inhibition is 6.46%. Take `O=C(Nc1ccccc1)N1CCN(c2nc3ccccc3s2)CC1`: the inhibition is -10%. As for `CC(=O)Cc1nsc(NC(=O)c2ccc(-c3ccc(Cl)cc3Cl)o2)n1`, the figure is -7.01%; as for `Cc1ccc(OCC(=O)N(Cc2cccs2)C2CCS(=O)(=O)C2)cc1C` (stereo unspecified), 1.52%.

Take `CC(C)C1OC(c2cccc(NC(=O)c3cccs3)c2)OCC1(C)C` (stereo unspecified): the inhibition was 3.13%. As for `CCCCOc1ccc(CSCCN=C(N)N)cc1`, the figure is 10.7%. Consider `COc1ccc(CNC(=O)c2c(N)n(CCCN3CCOCC3)c3nc4ccccc4nc23)cc1`, for which the inhibition was 16.6%.

For the compound `CCCCCn1c(N)c(C(=O)NCCN2CCOCC2)c2nc3ccccc3nc21`, the inhibition is 27.3%.

As for `Nc1c(C(=O)NCCN2CCOCC2)c2nc3ccccc3nc2n1Cc1ccccc1`, the inhibition is 13.8%. Take `COc1ccc(CCNC(=O)c2c(N)n(CCN3CCOCC3)c3nc4ccccc4nc23)cc1OC`: the inhibition is 20.2%. The figure for `Nc1c(C(=O)NCc2ccc(F)cc2)c2nc3ccccc3nc2n1CCCN1CCOCC1` is 14.5%; for `Nc1c(C(=O)NCCN2CCOCC2)c2nc3ccccc3nc2n1CCc1ccccc1` it is 34.9%; for `CS(=O)(=O)c1ccc(C(=O)OCC(=O)NC23CC4CC(CC(C4)C2)C3)cc1[N+](=O)[O-]` it is 6.01%. As for `Cc1c(N=C2SCC(=O)N2/N=C\c2ccc(Br)cc2)c(=O)n(-c2ccccc2)n1C`, the figure is 2.9%. Turning to `Cn1c(N)c(C(=O)COC(=O)CCCc2nc3ccccc3s2)c(=O)n(C)c1=O`, the inhibition is 3.44%. In the case of `COc1cc(C(=O)NCCc2ccc(S(=O)(=O)N3CCCC3)cc2)cc(OC)c1OC`, the inhibition was -6.26%. Take `CCCC1(C(=O)OCC)NC(c2ccc(O)cc2)C2C(=O)N(c3ccc4c(c3)OCCO4)C(=O)C21` (stereo unspecified): the inhibition is 11.1%. As for `COc1cccc(NC(=O)NC2CCCc3ccccc32)c1` (stereo unspecified), the figure is 0.07%.

For the compound `O=C(O)CSc1c2c(nc3cc(C(=O)NCCN4CCOCC4)ccc13)CCC2`, the inhibition was -7.4%. As for `O=C(NCCCN1CCOCC1)c1ccc(CS(=O)(=O)Cc2ccc(Cl)cc2)o1`, the figure is 2.9%; as for `O=c1oc2ccccc2c(Nc2ccccc2)c1[N+](=O)[O-]`, -3.06%; as for `Cc1ccc(Nc2c([N+](=O)[O-])c(=O)oc3ccccc23)cc1C`, 60.5%. Take `CN1C(=O)NC(=O)/C(=C\C=C\c2ccccc2[N+](=O)[O-])C1=O`: the inhibition was 3.14%. As for `N#C/C(=C\c1ccc(N2CCOCC2)o1)C(=O)NCCc1ccccc1`, the inhibition was 1.46%. For `N#C/C(=C/c1ccc(Br)s1)C(=O)NCCc1c[nH]c2ccccc12`, the inhibition is -14%.

The values above are taken from PubChem BioAssay AID1626 (SRMLSC, 2009).
